Assay results as given in PubChem BioAssay AID2546 (National Center for Advancing Translational Sciences (NCATS), 2010).
Out of some 310,000 compounds screened, about 11,000 (3.5%) were called active. Not shown: some 8% with an inconclusive outcome. What follows is part of a selection rich in actives, with near analogues and random picks from the rest. Unmarked numbers belong to inactive results. The call rests on the fitted dose curve; in most records, active means well fitted inhibition curve with a large enough effect; inconclusive means small, poorly fitted or top-dose-only effect, or effect the other way; inactive means flat fitted curve, though single readings scatter.

assay: VP16 counterscreen qHTS for inhibitors of ROR gamma transcriptional activity; conditions: Drosophila S2 Gal4-VP16 UAS-luciferase, luminescence, 20 h; series mostly up to 53.6 µM; activity, negative = inhibition: at the top concentration;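 further: Gal4-VP16 expression switched on by copper sulfate through the metallothionein promoter; nearly all actives have a fitted effect of over 50% in size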
On the % scale 0 is the no-effect control and ±100 the full control effect; potency means the concentration at half of the fitted maximal effect.

Compound | activity, negative = inhibition | Potency
CC(C)=CCCC(C)CN1CCC(n2nccc2NC(=O)c2ccccc2)CC1 (configuration not stated) | 2.6% | 
CCOc1ccc(CCNC(=O)CCc2nnc3ccc(N4CCCC4)nn23)cc1OCC | -1.18% | 
S=C(Nc1cccc(Cl)c1)Nc1ccc2cn[nH]c2c1 | -2.76% | 
CC(C)(O)C#Cc1ccc(CN2CCC(CO)(CCc3ccccc3)CC2)cc1 | -11% | 
CC(C)(C)C(=O)NC1CC2CCCC(C1)N2C(=O)Nc1ccccc1F (configuration not stated) | 10.1% | 
C=CCOc1ccc(/C=C2/C(=O)ON=C2C)cc1OCC | -4.21% | 
O=S(=O)(Nc1ccccc1Cl)c1cccc2nsnc12 | 2.44% | 
Cc1ccc(C(=O)NCCN2CCOCC2)cc1C | 2.14% | 
COc1cccc2sc(NNC(=O)c3nc4ccccc4s3)nc12 |  | 2 µM (active)
O=C(Nc1ccc2cn[nH]c2c1)c1ccc(S(=O)(=O)N2CCOCC2)cc1 | 0.801% | 
Fc1ccccc1Cn1cnc(NC(=S)NCCc2ccccc2)n1 | 0.0945% | 
CCCC1CCC(=NNC(=S)NCCc2ccccc2)CC1 (configuration not stated) |  | 11.2 µM (active)
CCCn1nnnc1NCc1ccc(OC)cc1 | 4.22% | 
COc1cccc(CNS(=O)(=O)c2ccc3c(c2)N(C(C)=O)CCS3)c1 | 2.89% | 
CCc1nc(NCCO)c(C#N)c2c1CCCC2 | -4.3% | 
Cc1ccc(S(=O)(=O)N(C)CC(=O)NCCc2c[nH]c3ccccc23)cc1 | 8.19% | 
COC(=O)c1cccc(N(C(=O)CNC(=O)c2cccs2)C(C(=O)NCC2CCCO2)c2ccc(OC)c(OC)c2)c1 (configuration not stated) | -2.8% | 
O=C(NNS(=O)(=O)c1ccc([N+](=O)[O-])cc1)C1CCCCC1 | -5.42% | 
COc1ccc(-n2cc(-c3ccccc3)c3c(=S)nc[nH]c32)cc1 |  | 1.12 µM (active)
Cc1ccc(/C=N\n2c(-c3ccccc3)n[nH]c2=S)s1 |  | 8.91 µM (active)
CN(C)S(=O)(=O)c1ccc(NC(=O)COC(=O)Cn2[nH]c(=O)c3ccccc3c2=O)cc1 | -2.41% | 
Cc1c(C(=O)NCC(c2ccco2)N2CCCC2)oc2ccc(Cl)cc12 (configuration not stated) | -2.12% | 
Cc1ccc(S(=O)(=O)N(CC(=O)Nc2cccnc2)c2ccc(Br)cc2)cc1 | -5.32% | 
Cc1ccc(S(=O)(=O)NCc2ccc(C(=O)NC3CCC(C)CC3)cc2)cc1 (configuration not stated) | -9.72% | 
Cc1c2cnn(CC(=O)NCCCN3CC(C)CC(C)C3)c(=O)c2c(C)n1Cc1ccc(Cl)cc1 (configuration not stated) | -1.41% | 
O=C(NCCCn1ccnc1)Nc1ccc(Cl)cc1Cl | -7.92% | 

Compound | activity, negative = inhibition | Potency
CC(=O)Oc1c2c(c3c(c1CC=C(C)C)O[C@@]14C(=CC5CC1C(C)(C)OC4(C/C=C(\C)C(=O)O)C5=O)C3=O)OC(C)(CCC=C(C)C)C=C2 (some centres not stated) |  | 5.62 µM (active)
O=C(NNC(=S)Nc1ccccc1)c1cccc(S(=O)(=O)N2CCOCC2)c1 | 2.35% | 
NS(=O)(=O)c1ccc(Nc2nc(-c3ccccc3)cs2)cc1 | -27.5% | 
CCn1c2ccccc2c2cc(NC(=S)N3CCOCC3)ccc21 |  | 22.4 µM (active)
C(=N\Nc1ccc2ccccc2n1)/c1ccc2c(c1)OCO2 |  | 14.1 µM (active)
CCC(=O)/C(=C(/O)c1ccccc1)c1nc2ccccc2[nH]1 | -1.81% | 
CN(C)S(=O)(=O)c1cccc(C(=O)OCC(=O)N2CCCC2=O)c1 | -3.49% | 
CS(=O)(=O)c1sc(C(=O)NC(=S)Nc2ccc(OC(F)(F)F)cc2)c2c1C=CCC2 |  | 11.2 µM (active)
Cc1ccc(Nc2ncnc3c2cnn3C)c(C)c1 | -3.95% | 
O=C(CSc1nc2nccnc2c(=O)n1Cc1cccs1)Nc1ccccc1F | 8.14% | 
Cc1ccc(-c2cc(C(F)(F)F)n3ncc(C(=O)N4CCCCC4c4cccnc4)c3n2)cc1 (configuration not stated) | -3.74% | 
O=C(CN1C(=O)C2C3CCC(C3)C2C1=O)Oc1ccc2ccccc2c1 (configuration not stated) | -10.4% | 
O=C(NCc1ccccc1Cl)C1CCN(S(=O)(=O)c2cccc3nonc23)CC1 | -5.38% | 
Cn1c(-c2ccco2)nc2cc3ccccc3cc21 |  | 11.2 µM (active)
Cc1cc(/C=N/NC(=O)CC2(C)OCCO2)c(C)n1-c1ccc(Cl)c(Cl)c1 |  | 12.6 µM (active)
COc1ccc(NC2CCCN(C(=O)c3ccncc3)C2)cc1 (configuration not stated) | 1.45% | 
COc1ccc(-c2c(C)cc3oc(=O)cc(-c4ccccc4)c3c2C)cc1OC | 2.38% | 
Cc1cc(-c2ccc(S(=O)(=O)N3CCN(c4cccc(C(F)(F)F)c4)CC3)s2)on1 | -17.3% | 
CCCc1nnc(NC(=O)CCC(=O)N2CCN(S(=O)(=O)c3ccc(OC)cc3)CC2)s1 | -5.49% | 
Cc1cc2ccccc2n1CCC(=O)O | 4.81% | 
Cc1ccc(C(=O)NCCNC(=O)c2cnccn2)cc1 | 7.02% | 
COc1cccc(CN(C)C(=O)CC23CC4CC(CC(C4)C2)C3)c1OC | -3.75% | 
O=C(Nc1ccnc(-c2ccncc2)n1)c1cccs1 | -9.29% | 
O=C(c1cn(-c2ccccc2)nc1-c1cc2ccccc2oc1=O)N1CCOCC1 | 7.29% [at 10 µM] | 
CCN(C(=O)C1CCCN(c2nc(-c3ccc(OC)cc3)no2)C1)c1ccc(OC)cc1 (configuration not stated) | 2.87% | 
Cc1[nH]n(-c2ccccc2)c(=O)c1/C=N/NC(=O)c1ccoc1C |  | 1 µM (active)

Compound | activity, negative = inhibition | Potency
CNC(=O)C(NC(=O)c1ccccc1)=C(C)C | -6.26% | 
O=C(Nc1cccnc1)c1cccc(S(=O)(=O)N2CCCC2)c1 | 20.1% | 
COc1ccc(CCn2ccc(O)c(Cc3ccc(Cl)cc3Cl)c2=O)cc1OC | 7.07% [at 10 µM] | 
Cc1ccc(NC(=S)NCCc2ccc(Cl)cc2)c(C)c1 |  | 3.16 µM (active)
C/C(=N\Nc1nncc2ccccc12)c1ccc(Cl)c([N+](=O)[O-])c1 | -10.6% | 
COc1ccc(C2NC(=O)c3ccccc3N2)cc1 (configuration not stated) | 3.54% | 
O=C(CC1Nc2ccccc2NC1=O)Nc1ccccc1 (configuration not stated) |  | 5.01 µM (active)
Cc1nn(-c2ccccc2)c(Cl)c1/C=N/NC(=O)c1nn(C)cc1[N+](=O)[O-] | 15.7% | 
COc1cccc(N(CC(=O)NC2CCCCCC2)S(=O)(=O)c2ccccc2)c1 | -3.26% | 
NC(=O)c1ccc(Nc2ccc3c(c2)CCC3)c([N+](=O)[O-])c1 | -16.3% | 
O=C(O)CCn1c(O)c(C=C2N=c3ccccc3=N2)sc1=S |  | 3.55 µM (active)
COc1cccc(-c2nc3n(n2)C(c2ccccc2Cl)C(C(N)=O)=C(C)N3)c1 (configuration not stated) | -5.08% | 
O=C(NCCOCc1ccc(Cl)cc1)c1ncn[nH]1 | 2.55% | 
C=CCn1c(=S)sc2c(=O)[nH]c(C)nc21 | 4.03% | 
O=C(N/N=C/c1ccccc1O)C1CCCC1 |  | 0.562 µM (active)
Cc1c(Cl)cccc1NC(=S)NCc1ccc2c(c1)OCO2 |  | 11.2 µM (active)
O=C1Nc2cc(C(=O)N3CCN(c4ccc(F)cc4)CC3)ccc2NC1CSCc1cccc(F)c1 (configuration not stated) | 3.66% | 
O=C(c1cc(C(F)(F)F)cc(C(F)(F)F)c1)N1CCC2(CCCN(c3ccccn3)C2)CC1 |  | 12.6 µM (active)
CC(Oc1ccc(Cl)cc1Cl)C(=O)/C=C/N(C)C (configuration not stated) | -0.64% | 
CC(=O)c1nn(-c2cccc(C(F)(F)F)c2)c(=O)[nH]c1=O | 6.04% | 
COc1ccccc1N1CCN(C(=O)c2cc(=O)c3cc(C)ccc3o2)CC1 | -0.286% | 
O=C1CCC(C(=O)N2CCN(c3ccccc3Cl)CC2)CN1CC1CCCCC1 (configuration not stated) | 0.387% | 
O=C(CCCN1C(=O)/C(=C/c2ccco2)SC1=S)Nc1ccccc1 |  | 12.6 µM (active)
CC(NC(=S)Nc1ccccc1)C1COc2ccccc2O1 (configuration not stated) |  | 5.01 µM (active)
CCc1ccc(OCC(=O)N(Cc2ccccc2)C2CCS(=O)(=O)C2)cc1 (configuration not stated) | -3.11% | 
COc1ccc(/C=C2/C(=O)N(c3ccccc3)N=C2C)c(OC)c1 | 0.974% | 

Compound | activity, negative = inhibition | Potency
CNC(=S)N/N=C/c1ccc(OCc2ccccc2)c(Br)c1 |  | 3.55 µM (active)
O=c1c2ccccc2nc2n1C1(CCCCC1)Cc1ccccc1-2 | 6.09% | 
COc1ccc(NC(=S)NCCN2CCC(C)CC2)cc1 | -17.1% | 
CC(=O)Nc1ccc(S(=O)(=O)N(C)c2nc3ccccc3nc2Cl)cc1 | 11.5% | 
C=CCNC(=S)NNC(=O)c1ccc(Br)o1 | -22.5% | 
COc1ccc(/C=N/NS(=O)(=O)c2ccc(NC(C)=O)cc2)cc1 | 2.73% | 
O=C(CCc1ccccc1)NCc1cccnc1 | 2.5% | 
CCOC(=O)c1c(C)nc(-c2ccccc2)nc1NC(=O)C(C)C | 17% | 
O=C1CC(Sc2ncn[nH]2)C(=O)N1c1ccccc1 (configuration not stated) | 1.14% | 
O=C(C1CCCN(S(=O)(=O)c2ccccc2)C1)N1CCN(c2ccc(F)cc2)CC1 (configuration not stated) | -1.43% | 
Cc1c(CN2CC[C@@H](N3CCN(c4ccccn4)CC3)[C@H](O)C2)[nH]c2ccc(F)cc12 | -0.0686% | 
O=C(NCCCc1ccccc1)C(=O)c1c[nH]c2ccccc12 | 12.6% | 
CC(=O)c1ccc(N2CCN(C(=O)CCc3ccccc3)CC2)cc1 | 10.4% | 
COc1ccc(-c2nnc(NC(=O)CS(=O)(=O)c3ccc(Cl)cc3)o2)c(OC)c1 | -16.2% | 
O=C(c1cccc(Cl)c1)N1CCN(Cc2ccccc2)CC1 | -10.5% | 
Oc1ccccc1C=NC1CCCCC1N=Cc1ccccc1O (configuration not stated) | 5.08% | 
Cc1ccc(NC(=O)CCC(=O)c2ccc(Br)cc2)cc1 | -7.45% | 
CCCc1ccc(OCC(O)CN2CCN(C(=O)OCC)CC2)cc1 (configuration not stated) | -1.66% | 
CCc1ccc(-c2nnn(Cc3nn[nH]n3)n2)cc1 | 1.37% | 
COc1cc(C(C(=O)NC2CCCC2)N(Cc2ccccc2)C(=O)c2snc(C(N)=O)c2N)ccc1O (configuration not stated) | -16.6% | 
COc1ccc(C2CC(c3ccc([N+](=O)[O-])cc3)=NN2C(C)=O)cc1 (configuration not stated) | -8.56% | 
Cc1cc(C)cc(NC(=S)NCc2ccc(F)cc2)c1 |  | 3.98 µM (active)
O=C(Nc1ccccc1N1CCCCC1)c1cccc(F)c1 | 4.09% | 
Cc1ccsc1C(=O)OCC(=O)c1cc(C)n(CC2CCCO2)c1C (configuration not stated) |  | 7.08 µM (active)
